The campaign covered roughly 68,000 compounds. About 2,700 (4%) showed an effect of 50% or more. Shown is part of a subset that was picked to be rich in strong results.

The experiment relates to Plasmodium berghei. Put plainly: Screen against P. berghei liver stage (PbLuc), transformed with Luciferase, at 2uM. Format: functional, HepG2. The settings on record: tested at 2 uM.
Regarding `CO[C@@H]1CCN(S(=O)(=O)c2cn(C)cn2)[C@H]1Cc1ccccc1`, the INHIBITION is 4.38%.
In the case of `CCc1cc2c(N3CCCC(c4cc(C(N)=O)[nH]n4)C3)ncnc2s1` (stereo unspecified), the INHIBITION is -126.83%.
The result for `CC(Cc1cccs1)NC(=O)CCn1cccn1` (stereo unspecified) reads 0.66%; that for `Cc1cccc2c1ccn2CCC(=O)O`, 4.39%.
The result for `Cc1cccc(-c2ccc(C(=O)NCC3CCCOC3)c(=O)[nH]2)c1` (stereo unspecified) reads -9.49%; that for `Cc1nnc([C@@]23CCO[C@@H]2CCN(S(=O)(=O)c2cccnc2)C3)o1`, 38.17%.
Then `CN(CC(=O)NCC(=O)Nc1ccc(F)cc1)Cc1cccs1`, with 69.13%; and `CCc1nnc2n1CCN(C(=O)c1ccc3nc(C)c(C)nc3c1)C2`, with -72.78%; and `Cc1cc(S(=O)(=O)N2CC[C@@H](O)C2)c(Cl)cc1F`, with -54.78%.
As for `O=c1c2sccc2nc2n1CCN(Cc1ccsc1)CC2`, the INHIBITION was found to be 63.66%.
Then `O=c1[nH]c(NC2CCCC2)nc2nccc(-c3ccsc3)c12`, with -18.11%; and `CC(Cn1cncc1-c1cnn(Cc2ccccc2)c1)N1CCCCC1` (stereo unspecified), with -22.72%; and `COCCS(=O)(=O)Nc1ccc(-n2cncn2)c(F)c1`, with 3.33%.
The result for `Cc1nc(CN2CCC23CCN(C(=O)c2ccco2)CC3)cs1` reads 30.15%.
The result for `N#Cc1ccc(CNC(=O)NC2CCN(CC(F)F)CC2)cc1` reads -39.58%; that for `O=C(NCC1CC1)C1CN(C(=O)c2ccnnc2)CC12CCOCC2` (stereo unspecified), 59.59%.
Take `Cn1ccnc1-c1cn(CCCc2csc(N)n2)nn1`: the INHIBITION is -21.39%.
For `Cc1nc(CN(C)C2CCCN(c3ccccc3)C2)no1` (stereo unspecified), the INHIBITION is 74.35%.
As to `CC(=O)N1CCN(C(=O)CN2CCCC2c2c(C)nn(C)c2C)CC1` (stereo unspecified), the INHIBITION amounted to 60.6%.
The result for `O=C(CN1CCc2cncnc2C1)NCCOc1ccccc1` reads 10.62%; that for `C[C@@H]1CN(C(=O)CCc2nncn2C)C[C@@]1(O)C1CCC1`, 52.08%; that for `CN(C)C(=O)c1cn[nH]c1C1(C)CCN(c2ncccn2)CC1`, -16.2%.
The result for `CN(C)C(C(=O)N1CCCC1)c1ccccc1F` (stereo unspecified) reads -12.23%; that for `CNC(=O)C1(N2CCC[C@H]2C(=O)NC2CCCCC2)CCOCC1`, 20.87%.
For the compound `CC1COCCN1C(=O)c1cnccn1` (stereo unspecified), the INHIBITION was determined as -108.55%.
On to `Cc1cccc(CN2C[C@@H]3COC[C@]3(CNC(=O)c3ccsc3)C2)n1`, for which the INHIBITION was -26.88%.
Regarding `COc1ccc(C(=O)C2CCCN(c3cc(N)ncn3)C2)c(C)c1` (stereo unspecified), the INHIBITION is recorded as 16.32%.
The result for `O=C(NC1CC1)c1cc(NC(=O)N2CCCC2)ccc1Cl` reads 31.51%; that for `COc1ncnc(N(C)C)c1NC(=O)Cc1cc(F)ccc1F`, -73.79%; that for `CCCc1nc(CNC(C)Cn2cccn2)cs1` (stereo unspecified), -6.71%.
Then `CC(=O)Nc1ccc(C(=O)NCCCn2cccc2)cc1`, with 30.58%; and `CN(C)Cc1ccc(C2CCCCN2C(=O)c2ncccc2O)cc1` (stereo unspecified), with 56.16%.
Then `O=C(NCC1CCS(=O)(=O)C1)c1ccco1` (stereo unspecified), with 69.48%; and `CNc1nc2c(s1)C(=O)CN(C(=O)NCc1ccccc1)C2`, with 16.51%; and `Cc1nc2sccn2c1C(=O)N1CCc2[nH]cnc2C1`, with -13.03%.
As to `COc1ccc(CC(=O)NCC(O)c2sccc2C)cc1OC` (stereo unspecified), the INHIBITION is given as 55.52%.
As for `CCO[C@@H]1CC[C@H]2[C@H]1OCCN2C(=O)CC1=CCCCC1`, the INHIBITION is reported as -32.82%.
Then `COCC1(CNC(=O)[C@@]23CNC[C@@H]2CN(C2CCCC2)C3)CC1`, with 83.98%; and `Fc1cnc(N2C[C@@H]3C[C@@H](c4nc(C5CC5)cs4)O[C@@H]3C2)nc1`, with 3.53%; and `Cc1ncnc2c1CCN(CC(=O)N(C)C)CC2`, with 18.15%.
The result for `CC(NC(=O)c1ccc(Cl)cc1)c1nnc(SCC(=O)O)n1C` (stereo unspecified) reads 4.37%; that for `NC(=O)NC(=O)CCSCc1coc(-c2cccc(Cl)c2)n1`, 16.25%; that for `CC(Cn1cccn1)NC(=O)c1ccsc1` (stereo unspecified), -18.04%.
Regarding `N#CCCN(c1ccccc1)S(=O)(=O)CC1CCCCO1` (stereo unspecified), the INHIBITION is recorded as 16.87%.
The result for `Cc1ccc(Nc2cc(N3CCN(S(C)(=O)=O)CC3)nc(C)n2)cc1` reads 51.2%.
The result for `CC(CS(C)(=O)=O)N(C(=O)Nc1ccc(F)cc1F)C1CC1` (stereo unspecified) reads -3.43%.
With `CC1(C)CN(CC(F)(F)F)CCN1CC(=O)NC1CC1`, the INHIBITION is listed as 65.42%.
Take `Cc1ncc(CNC(=O)CCc2ccccc2F)c(C2CCCN2C)n1` (stereo unspecified): the INHIBITION is given as 4.66%.
The result for `COC(=O)[C@H](C)NC(=O)c1nc(C2CC2)n(-c2ccccc2Cl)n1` reads 13.65%; that for `CC(Nc1cccc2c1OCCO2)C(=O)Nc1cccc(C#N)c1` (stereo unspecified), 17.64%.
As for `Cc1nnc([C@H]2C[C@H]3OCC[C@H]3N(S(=O)(=O)C3CC3)C2)o1`, the INHIBITION is 50.32%.
Then `CCCN1CCN(S(=O)(=O)c2ccccc2OC)[C@H]2CS(=O)(=O)C[C@H]21`, with 52.45%; and `CNC(=O)N1CC[C@@H]2CN(Cc3cccnc3)S(=O)(=O)[C@@H]2CC1`, with -23.02%; and `CS(=O)(=O)Cc1noc(CN2CCc3c(Cl)cccc3C2)n1`, with -6.67%.
In the case of `CCNC(=O)C1(CC2CC(c3ccccc3OC)=NO2)CCOCC1` (stereo unspecified), the INHIBITION was determined as -2.93%.
Then `CC(C)CC(=O)N1CC(=O)N(Cc2ccco2)CC(O)C1` (stereo unspecified), with -6.69%; and `Cc1nonc1CN(C)c1nc(-c2ccco2)nc2c1CCN(C)CC2`, with 38.91%; and `COc1cccc(OCC(=O)NS(=O)(=O)c2cccnc2)c1`, with 11.09%.
Regarding `CN(C)c1ncccc1C(=O)N1CCCC1Cn1cccn1` (stereo unspecified), the INHIBITION is on record as 7.13%.
In the case of `COc1ccc2c(c1)CCCC2CC(=O)NCC(C)(C)C(=O)O` (stereo unspecified), the INHIBITION came to 53.98%.
Regarding `Cc1cccc(-c2noc(C)c2C(=O)NC2CCCOC2)c1` (stereo unspecified), the INHIBITION is listed as -3.96%.
The result for `COCc1csc(NC(=O)NCc2ccsc2)n1` reads -21.99%.
With `CN(CCO)CC1COCCN1C(=O)C1CCCCC1` (stereo unspecified), the INHIBITION stood at -23.4%.
Consider `CN(C)S(=O)(=O)c1csc(C(=O)N2CCSCC2)c1`, for which the INHIBITION stood at 68.33%.
The result for `Cc1nc(O)cc(C2CCCN(C(=O)CN(C)c3ccccc3)C2)n1` (stereo unspecified) reads -14.36%; that for `N#Cc1cccc(N2CCCC3(CN(C(=O)NC4CC4)CCO3)C2)c1` (stereo unspecified), 6.36%; that for `Fc1cccc(CN2CCC(c3n[nH]c4ncccc34)CC2)c1F`, 12.36%.
Then `Cc1csc(N2CCN(C(=O)Cc3cccs3)CC2)n1`, with 6.07%; and `CC(C)c1ccc(S(=O)(=O)N2CCCC3(CCCN3S(C)(=O)=O)C2)cc1` (stereo unspecified), with 42.62%.
`Cc1nc(CN(C)C2CCN(CC3CCC3)C2)no1` (stereo unspecified): the INHIBITION was determined as 15.28%.
The result for `c1ccc(CN2Cc3[nH]nc(COCC4CC4)c3C2)nc1` reads 28.5%.
Then `Cc1ccoc1C(=O)N1C[C@@H](OCC2CC2)[C@H]2OCCC[C@H]21`, with 8.25%; and `Cc1cccc(NC(=O)CCC(=O)NCC(=O)c2ccccc2F)c1`, with 22.31%; and `CCc1cc(CN2CCCCC2c2ccc(F)cc2)on1` (stereo unspecified), with -19.3%.
Then `CC(C)c1ocnc1C(=O)N1CCCC(c2ccn[nH]2)C1` (stereo unspecified), with 70.81%; and `CCn1cc(CN2CCN(CC(O)c3ccc(C)cc3C)CC2)cn1` (stereo unspecified), with 35.73%.
Take `CN(C)C(=O)CN1CC[C@H]2CN(S(C)(=O)=O)C[C@@H]2C1=O`: the INHIBITION was 21.06%.
The result for `Cc1cc(C(F)(F)F)cc(N2C[C@@H](CN3CCOCC3)[C@@H](CO)C2)n1` reads -18.71%.
The result for `CC(=O)NC1CCN(c2ncnc3c2c(C)nn3C)C1` (stereo unspecified) reads 32.56%.
The result for `COC(=O)CNC(=O)c1c(-n2cnnn2)sc2c1CCCC2` reads 17.26%; that for `COCC(O)CN1CCC(NC(=O)c2cccc(C)c2)CC1` (stereo unspecified), 2.32%.
`CC(C)c1nnc2n1CCN(C(=O)c1ccc(CN(C)C)cc1)C2`: the INHIBITION was determined as 50.72%.
Regarding `Cc1nc2c(c(NC(C)C)n1)CCN(C1CCOCC1)CC2`, the INHIBITION was found to be 53.44%.
For `O[C@@H]1C[C@@H](c2nc(-c3ccc(F)cc3)no2)N(C2CCOCC2)C1`, the INHIBITION was determined as 51.2%.
Regarding `CN(C)c1ncc(-c2ccncc2)c(CCNC(=O)C2CC2)n1`, the INHIBITION is -33.32%.
The result for `O=C(C1CCCC1)N1CC2(CCN(C3COC3)C2)OCc2ccccc21` (stereo unspecified) reads 12.39%.
Then `CN(Cc1nccn1CC(F)(F)F)C(=O)c1ccc(F)cc1F`, with 73.96%; and `O=C(Nc1cnc2n1CCCC2)c1cccc(NC(=O)C2CCCC2)c1`, with 22%; and `N#Cc1ccccc1N1CCCN(C(=O)CCc2ccsc2)CC1`, with -107.32%.
`Cc1noc(C(C)C)c1C(=O)NCc1ccc(N(C)C)c(F)c1`: the INHIBITION was found to be -9.17%.
Regarding `CCn1nc(C)c(CN(CCOC)C(=O)c2ccccc2N(C)C)c1C`, the INHIBITION is given as 15.74%.
As to `c1nc(N2CCCC(Cn3cncn3)C2)c2sccc2n1` (stereo unspecified), the INHIBITION worked out at 68.24%.
The result for `CC(C)Oc1ncnc2c1CCN(Cc1ccc(F)cc1)CC2` reads 1.08%; that for `O=C1NC2(CCN(CC3CC3)CC2)CC1c1ccccc1` (stereo unspecified), 11.18%; that for `O=C(Cc1cccs1)NCC1COCc2c(-c3ccoc3)nnn2C1` (stereo unspecified), 24.34%.
Turning to `Cc1cc(S(=O)(=O)Nc2onc(C)c2C)sc1C`, the INHIBITION was 36.28%.
Then `Cc1nccn1-c1ccc(NC(=O)C2CCCN2Cc2c[nH]cn2)cc1` (stereo unspecified), with 31.51%.
Consider `CCN(CCO)C[C@@H]1CN(c2nc(C)cc(C)n2)C[C@@H]1CO`, for which the INHIBITION is recorded as 5.88%.
As for `O=S(=O)(c1cccs1)N1CCN(Cc2nc(-c3ccco3)cs2)CC1`, the INHIBITION was 29.89%.
Regarding `CN(C)CC(=O)N1C[C@H]2CCC[C@@]2(COc2ccccn2)C1`, the INHIBITION is listed as 19.44%.
Then `Cn1ccnc1CN1C[C@@H]2OCCN(c3ncccn3)[C@@H]2C1`, with 52.17%; and `CC(C(=O)N1CCN(Cc2ccc3c(c2)OCO3)CC1)n1ccnc1` (stereo unspecified), with 17.98%; and `CC(C)N1CCOC(Cc2nn3c(Cc4ccccc4)nnc3s2)C1` (stereo unspecified), with 20.29%.
Then `CNC(=O)C1CCCN(c2nc(-c3ccco3)nc3c2CCNCC3)C1` (stereo unspecified), with -44.93%; and `COCCN(Cc1cccs1)C(=O)c1ccc(=O)n(C)c1`, with 29.13%.
Then `Cc1nc(CCN)cc(N2CCCN(C(=O)c3ccco3)CC2)n1`, with 54.3%.

The record behind these values is ChEMBL document CHEMBL4513216, “Probing the Open Global Health Chemical Diversity Library for Multistage-Active Starting Points for Next-Generation Antimalarials” (ACS Infect Dis, 2020).
